# An excerpt weighted towards active compounds, which were near 2.3% of everything screened.
# HepG2 tox: kills HepG2 cells in TGF-b inhibitor counter-screen; HepG2 CAGA-GFP viability, ATP luminescence, 18 h; Potency, µM (highest dose often 46.1 µM), for the others: at the top dose activity change, negative = cytotoxicity, most hits filed as cytotoxic; 410,000 compounds, 0.76% hits; AID 588856
#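 HepG2 CAGA-GFP cells (1000/well, DMEM with 1% FBS) received compound, then TGF-beta at 500 pg/mL final, and were incubated 18 hours at 37 degrees C. Viability was read by CellTiter-Glo luminescence. Media-only wells were set as complete cell-killing and DMSO as no toxicity.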
# TGFb SMAD3 inh: blocks TGF-b signaling. HepG2 CAGA-GFP TGF-b/SMAD3 reporter, GFP fluorescence, 18 h; TGF-beta stimulated, 500 pg/mL final. Potency, µM (series often up to 46.1 µM), without a hit: at the highest dose activity, negative = inhibition, usual class: inhibitors. 410,000 compounds, 1.2% hits. AID 588855; note: % is set by controls: 0 for no effect and ±100 for the full control effect; nearly all actives have a fitted effect of over 65% in size
#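 Inhibition was scored as loss of TGF-beta-induced (500 pg/mL final, 18 hours, 37 degrees C) GFP in HEPG2 cells carrying a CAGA-GFP reporter, in DMEM with 1% FBS. Well GFP was summed per cell; Activity was normalised to unstimulated and stimulated DMSO wells, then concentration-response fitting.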
# ATXN2 expr inh: ATXN2 expression inhibition; Potency, µM (highest dose often 57 µM), for the others: at the top dose activity change, negative = inhibition, hits mostly inhibitors; HEK-293 ATXN2-luciferase reporter, luminescence, 24 h; 360,000 compounds, 0.72% hits; note: % is set by controls: 0 for no effect and ±100 for the full control effect; nearly all actives have a fitted effect of over 55% in size
#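 ATXN2-luciferase reporter cells (luciferase flanked by upstream and downstream ATXN2 gene portions) were treated 24 h at 37 °C with compounds at up to 57 uM. SteadyGlo luminescence gave expression; GF-AFC fluorescence gave viability.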
# ATXN viability: cell viability loss in ATXN counter-screen; S2 cells (HEK-293 line with an ATXN2-luciferase reporter) viability, CellTiter-Fluor protease fluorescence, 24 h; AID 651635; 400,000 compounds, 0.49% hits; Potency, µM (series often up to 56.7 µM), usual class: cytotoxic; note: nearly all actives have a fitted effect of over 40% in size
# * = called active by the depositor; i = inactive; ? = inconclusive; · = not tested or not shown; ! = not active in a repeat; [ ] = another dose, or the depositor's remark. Calls come from the whole dose curve; as a rule, active = well fitted curve in the direction sought with a large enough effect; inconclusive = small, poorly fitted or top-dose-only effect, or another doubt; inactive = no such curve, though single readings can be large; an effect the other way counts as inactive or inconclusive. Potency is the fitted concentration of half-maximal effect.
SMILES,HepG2 tox,TGFb SMAD3 inh,ATXN2 expr inh,ATXN viability
C[C@@H](O)[C@H](N)C(=O)O,·,·,4.1%[25.6 µM],i
CNC(=O)[C@@H]1C[C@H](Sc2nc3ccccc3[nH]2)CN1Cc1cccc(C(F)(F)F)c1,·,·,·,i
CCCCC/C=C\C/C=C\CCCCCCCC(=O)NC(C)c1ccccc1 (centres undefined),·,·,-11.5%,i
O=c1cc(N2CCCCC2)c(-c2ccccc2)nn1Cc1c(Cl)cccc1Cl,17.8µM*,10µM*,?,?
CC(C)COc1ccc(CNC(=S)Nc2ccccc2)cc1Cl,12.6µM*,11.2µM*,-28.9%,i
N#CC1=C(N)NC(SCc2ccc(Br)cc2)=C(C#N)C12CCCCC2,-21.3%,?,0.0%,?
CCN1CCN(c2ccc(S(=O)(=O)N3CCCCC3)cc2NC(=O)/C=C/c2ccc([N+](=O)[O-])cc2)CC1,-46.7%,-27.4%,31.6µM*,?
CN[C@@H]1[C@@H](O[C@H]2O[C@H](CO)[C@@H](N)[C@H](O)[C@H]2O)O[C@H]2C[C@@H](N)[C@@H](O[C@H]3[C@H](O)[C@@H](O)[C@H](N)C[C@@H]3N)O[C@@H]2[C@@H]1O,·,·,·,i
COc1ccccc1-c1sc2ccccc2c1-c1ccc(O)cc1,-36.6%,11.2µM*,0.1%,i
O=C1C=C(Nc2cccnc2)c2ccccc2C1=O,4.47µM*,3.55µM*,?,·
COc1cc(F)c(C(C)C)cc1-c1ccc(C(F)(F)F)cc1CN1C(=O)O[C@H](c2cc(C(F)(F)F)cc(C(F)(F)F)c2)[C@@H]1C,·,·,-8.7%,·
CC(=NNc1ccccc1)C(C)=NNc1ccccc1,8.6%,12.0%,3.7%,i
CC(=O)Nc1ccc(NC(=O)CN(C)S(=O)(=O)c2ccc3c(c2)CCC(=O)N3)cc1,2.0%,15.6%,9.0%,i
COc1ccc(C(=O)N/N=C(\c2ccccc2)c2ccccn2)cc1,-7.1%,?,3.16µM*,10µM*
C/C(N=Nc1nc2ccccc2s1)=N\Nc1ccccc1O,-97.4%,11.2µM*,?,?
Cc1ccc(C(=O)Nc2c(-c3cccs3)c(=O)c3ccccc3n2C)cc1,14.1µM*,?,-9.3%,?
O=Cc1[nH]c2ccccc2c1N(C(=O)CCl)c1ccc([N+](=O)[O-])cc1,-54.6%,?,?,?
CN(C)CCN1C(=O)c2cccc3cc(N)cc(c23)C1=O,·,·,5.44µM*,·
c1ccc(Cc2nnc(Sc3ccccc3)c3ccccc23)cc1,20µM*,?,-38.3%,i
COC(=O)c1ccccc1C(=O)N1CCOc2ccc(CN3CCN(c4ccccn4)CC3)cc2C1,·,·,·,i
O=C(Nc1cc(C(=O)N2CCN(CCO)CC2)c2c(c1)ncn2C1CCCC1)c1ccccc1,·,·,·,i
O=C(Nc1ccc(OC(F)(F)F)cc1)Nc1cccc([N+](=O)[O-])c1,7.94µM*,?,?,15.8µM*
C/C(=C1\CCOC(=O)S1)N(C=O)Cc1cnc(C)nc1N,·,·,5.0%,i
Nc1nnnn1-c1ccccc1,·,·,-5.9%,i
CCCCN(CC)CCNC(=O)c1cc2c(=O)n(CC)c3ccccc3c2s1,12.6µM*!,10.4%,-13.5%,i
SMILES,HepG2 tox,TGFb SMAD3 inh,ATXN2 expr inh,ATXN viability
CCC(CO)Oc1cc(NCc2ccc(Cl)cc2Cl)c2ncn(C(C)C)c2c1 (centres undefined),-72.1%,20µM*,-3.3%,?
Cc1cc(S(=O)(=O)NCCc2csc(-c3cccc(F)c3)n2)ccc1F,12.6µM*,?,?,?
O=C(NC(c1ccccc1)c1cnccn1)C1CCN(Cc2ccc(Cl)c(Cl)c2)CC1 (centres undefined),-38.4%,-15.7%,?,?
CCCC(=O)O[C@]1(C(=O)COC(=O)CC)CC[C@H]2[C@@H]3CCC4=CC(=O)CC[C@]4(C)[C@H]3[C@@H](O)C[C@@]21C,·,·,4.9%[25.6 µM],i
O=C1/C(=N\S(=O)(=O)c2cccs2)C([n+]2cccc(Cc3ccccc3)c2)=C([O-])c2ccccc21,2.82µM*,?,?,?
Cc1cc(C)c2sc(N(CCCN(C)C)C(=O)c3ccc(S(=O)(=O)N4CCCc5ccccc54)cc3)nc2c1,-121.8%,?,?,28.2µM*
CN(C)CCNc1ccc2ncn3c4ccc(O)cc4c(=O)c1c23,1.2%,?,3.98µM*,i
CN(C)c1ccc(/C=C2\C=Cc3ccccc32)cc1N,-35.3%,-20.1%,·,·
O=C(NNC1=Nc2ccccc2SC1)c1ccc(Cl)cc1,7.0%,-6.2%,14.1µM*,?
Cc1ccc(Cn2nc(C)c(NC(=O)c3cc(-c4ccc5c(c4)OCO5)on3)c2C)cc1,11.2µM*,-21.2%,?,?
CCCc1nnc(NC(=O)c2nc(S(=O)(=O)Cc3cccc(C)c3)ncc2Cl)s1,-98.9%,?,?,·
COc1ccc2c(c1)CC/C(=C/c1cc(OC)c(OC)c(OC)c1)C2=O,0.141µM*,-4.6%,?,i
CCN1/C(=C/C=C/C=C/c2sc3ccccc3[n+]2CC)Sc2ccccc21,-23.1%,7.08µM*,·,·
O=C(CCl)N=c1sccn1Cc1ccc(Cl)cc1Cl,12.6µM*,?,-35.1%,?
Cc1ccccc1CN1CCC(n2nccc2NC(=O)CCCc2ccccc2)CC1,17.8µM*,-0.8%,·,i
CCCCCc1cc(=O)oc2c(C(CCN3CCCC(C)C3)c3cc(OC)c(OC)c(OC)c3)c(OC)cc(OC)c12 (centres undefined),15.8µM*,?,?,31.6µM*
C[C@H](CCC(=O)O)[C@H]1CC[C@H]2[C@@H]3[C@H](O)C[C@@H]4C[C@H](O)CC[C@]4(C)[C@@H]3CC[C@]12C,·,·,7.3%,·
COc1ccccc1-c1cc(C(F)(F)F)nc(S(C)(=O)=O)n1,-116.0%,?,?,31.6µM*
CN(Cc1ccon1)C(=O)c1cnn(-c2ncc3c(n2)-c2ccccc2CCC3)c1C1CC1,·,·,·,i
CC(=NNC(=S)N1CCN(c2ccccn2)CC1)c1nccs1,1.3%,?,?,?
Cc1ccc2occ(CC(=O)Nc3ccc(Cl)c(C(F)(F)F)c3)c2c1,12.6µM*,?,25.1µM*,?
Cc1ccc(NN2C(=O)C=C(c3ccc(Cl)cc3)C2=O)cc1,-54.5%,?,25.1µM*,·
CCOC(=O)c1cccc(NS(=O)(=O)c2ccc3[nH]c4c(c3c2)CCCC4)c1,-53.5%,14.1µM*,?,?
C=C(C)CNC(=S)N/N=C/C1=CCC2CC1C2(C)C (centres undefined),-16.9%,?,10.5%,i
COc1ccc(CC2=NN3C([C@@H](CCc4ccccc4)[C@@H](C)O)=NC(C)C3C(=O)N2)cc1OC (some centres undefined),·,·,42.7%,·
COC(=O)[C@@H]1CCCN1C(=O)c1cc(NC(=O)c2ccccc2)cc2ncn(C3CCCC3)c12,·,·,·,i
O=C(NCc1ccco1)c1ccc2c(c1)N(Cc1c(F)cccc1Cl)C(=O)c1ccccc1S2,-1.9%,?,9.9%,i
